{
  "source": "PubChem BioAssay AID893",
  "about": "(National Center for Advancing Translational Sciences (NCATS), 2007)",
  "note": "Among all 75,000 compounds or so, about 5,700 (7.6%) were called active. Roughly 7% stayed inconclusive and do not appear here. Calls follow the shape of the dose curve; as a rule, active = well fitted inhibition curve with a large enough effect; inconclusive = small, poorly fitted or top-dose-only effect; inactive = no such curve, though single readings can be large or run the other way. This excerpt belongs to a sample that is enriched for actives. % is scaled to controls: 0 for no effect and ±100 for the full control effect; potency is read from the fitted curve at half-maximal effect.",
  "data": [
    {"target": "3-hydroxyacyl-CoA dehydrogenase type-2 (Homo sapiens) (UniProt Q99714)", "test": "qHTS Assay for Inhibitors of HSD17B4, hydroxysteroid (17-beta) dehydrogenase 4; also: nearly all actives have a fitted effect of over 70% in size", "conditions": "recombinant HSD17B10, NADH fluorescence kinetic; series mostly up to 57.1 µM; activity change, negative = inhibition: at the top concentration", "excerpt": "Assay Overview: NIH Molecular Libraries Screening Centers Network [MLSCN] NIH Chemical Genomics Center [NCGC] Structural Genomics Consortium [SGC] Grant number: None HADH2: Hydroxyacyl-Coenzyme A dehydrogenase, type II, was supplied by researchers at the Structural Genomics Consortium, Oxford University lab (PI Udo Oppermann). The mitochondrial enzyme 17-hydroxysteroid dehydrogenase type 10 (HSD17-10) previously classified as type II hydroxyacyl-CoA dehydrogenase (HADH2) catalyzes the NAD+ dependent oxidation of a variety of substrates including acyl-CoAs, androgens and neurosteroids as well as bile acids(Shafqat N, Marschall HU, Filling C, et al. Biochemical Journal. 2003;376(Pt 1):49-60). […] The enzyme was produced by E.coli fermentation as His-tagged recombinant for the purpose of X-ray structure determination, and had been mass-spectrometry characterized. Inhibition of HADH2 activity was screened by utilizing beta-hydroxybutyryl coenzyme A as an electron donor and NAD+ as an electron acceptor/cofactor. An increase in the fluorescence intensity due to conversion of NAD+ to NADH was used to measure the enzyme activity.\nAssay Protocol: Buffer: 100 mM Tris-HCl pH 9.0, containing 0.01 % Tween-20. Reagents/Controls: Buffer in columns 3 and 4 as negative control (no enzyme). Substrate/cofactor solution: 1 mM NAD+ and 90 uM beta-hydroxybutyryl coenzyme A (Sigma-Aldrich, St. Louis, MO) final concentrations dispensed throughout the plate. Enzyme: 20 nM HADH2 final concentration in columns 1, 2, 5-48. Column 1 is neutral (100% activity). Column 2 contained titration of apomorphine (Sigma-Aldrich, A 4393, PubChem CID 2215, top concentration 500 uM, then 1:2 dilution in duplicate) Assay Steps: Three uL of enzyme were dispensed to 1536-well Greiner black solid bottom plates. Compounds and controls (23 nL) were transferred via Kalypsys PinTool. The plates were incubated for 15 min at room temperature, and then 1 uL of substrate/cofactor solution was added to start the reaction. The plates were immediately transferred to and read every 30 seconds for 4 min on ViewLux High-throughput CCD imager (Perkin-Elmer) using 360 nm excitation and 450 nm emission fluorescence protocol. The fluorescence intensity difference between the last and the first time points was used to compute reaction progress.", "values": [
      {"smiles": "CSc1cccc(NC(=O)CSc2ccccc2)c1", "activity change, negative = inhibition": "-27.3% (inactive)"},
      {"smiles": "CCOC(=O)c1cc(NC(=O)SCC(=O)O)c(C)nc1C", "activity change, negative = inhibition": "-8.8% (inactive)"},
      {"smiles": "CCOC(=O)c1cc(-c2ccc(Cl)s2)nc2c1c(C)nn2C", "Potency": "31.6 µM (active)"},
      {"smiles": "COc1ccccc1OCCOc1ccc(/C=N/n2cnnc2)cc1", "activity change, negative = inhibition": "1.4% (inactive)"},
      {"smiles": "COC(=O)c1cn(C)c2ccc(S(=O)(=O)N3CC(C)CC(C)C3)cc2c1=O", "note": "(stereo not given)", "activity change, negative = inhibition": "7.23% (inactive)"},
      {"smiles": "O=C(COC(=O)CCC(=O)c1cccs1)NCc1ccco1", "Potency": "25.1 µM (active)"},
      {"smiles": "Cc1nc2ccccc2c(=O)n1CCCn1ccnc1", "activity change, negative = inhibition": "2.75% (inactive)"},
      {"smiles": "CCOC(=O)c1c(C)[nH]c(C(=O)COc2ccc3c(c2)OCO3)c1C", "activity change, negative = inhibition": "6.92% (inactive)"},
      {"smiles": "Oc1ccc(-c2csc(Nc3cccnc3)n2)cc1", "activity change, negative = inhibition": "3.13% (inactive)"},
      {"smiles": "O=C(CCC(=O)c1cccs1)NCc1ccccc1", "activity change, negative = inhibition": "9.75% (inactive)"},
      {"smiles": "O=C(O)c1ccc(C(=O)O)c2c(C(=O)O)ccc(C(=O)O)c12", "activity change, negative = inhibition": "-1.54% [at 11.4 µM] (inactive)"},
      {"smiles": "Cc1ccc(S(=O)(=O)N2CC(=O)Nc3ccccc32)cc1C", "activity change, negative = inhibition": "89.7% (inactive)"},
      {"smiles": "CCN(CC)c1ccc2oc(=O)c(C)nc2c1", "activity change, negative = inhibition": "-25.8% (inactive)"},
      {"smiles": "CCCN1[C@H](C(=O)OC)C[C@@]2(O)[C@@H](O)[C@@H](O)[C@@H](O)C[C@@H]12", "activity change, negative = inhibition": "7.09% (inactive)"},
      {"smiles": "COC1[C@H](OC(N)=O)C(O)[C@H](Oc2ccc3c(O)c(NC(=O)c4ccc(O)c(CC=C(C)C)c4)c(=O)oc3c2C)OC1(C)C", "note": "(stereo not given in full)", "activity change, negative = inhibition": "-5.15% (inactive)"},
      {"smiles": "CCOC(=O)CN1C(=O)C(O)(CC(=O)c2ccccn2)c2ccccc21", "note": "(stereo not given)", "activity change, negative = inhibition": "-5.79% (inactive)"},
      {"smiles": "CC(C)(C)Nc1c(N)c(=O)oc2ccccc12", "activity change, negative = inhibition": "0.0117% (inactive)"},
      {"smiles": "CCn1nnc(NC(=O)c2cc(Cl)c(OC)c(Cl)c2)n1", "activity change, negative = inhibition": "6.89% (inactive)"},
      {"smiles": "CNC(=O)C1(C)C=CC2(CCCCC2)N1C(C)=O", "note": "(stereo not given)", "activity change, negative = inhibition": "5.61% (inactive)"},
      {"smiles": "Fc1ccccc1OCCSc1nc2ccccc2o1", "activity change, negative = inhibition": "5.24% (inactive)"},
      {"smiles": "O=c1[nH][nH]c(=O)c2cc(N3CCCC3)ccc12", "Potency": "31.6 µM (active)"},
      {"smiles": "CCCCNc1nc2c(c(=O)[nH]c(=O)n2C)n1CCOc1ccccc1", "activity change, negative = inhibition": "9.4% (inactive)"},
      {"smiles": "C=CCc1cccc2cc(C(=O)N3CCN(C(=O)OCC)CC3)c(=O)oc12", "Potency": "25.1 µM (active)"},
      {"smiles": "Cc1cc(NC(=O)c2cc(-c3cccs3)on2)nn1Cc1ccc(Cl)cc1", "activity change, negative = inhibition": "45.3% (inactive)"},
      {"smiles": "c1ccc2[nH]c(-c3nc4ccccc4[nH]3)nc2c1", "Potency": "25.1 µM (active)"},
      {"smiles": "CC(C(=O)N1CCOCC1)N1c2cccc3cccc(c23)S1(=O)=O", "note": "(stereo not given)", "Potency": "31.6 µM (active)"},
      {"smiles": "Cc1cc(C)cc(C#CC2C=CC(Oc3ccc(C4CCCC4)cc3)C(CO)O2)c1", "note": "(stereo not given)", "activity change, negative = inhibition": "4.3% [at 11.4 µM] (inactive)"},
      {"smiles": "Cc1ccc(NC(=O)CS(=O)CC(=O)N(c2ccccc2)C(C)C(=O)NC2CCCC2)cc1", "note": "(stereo not given)", "activity change, negative = inhibition": "1.98% (inactive)"},
      {"smiles": "CCc1cc(=O)oc2cc(C)cc(OC(C)C(=O)O)c12", "note": "(stereo not given)", "Potency": "31.6 µM (active)"},
      {"smiles": "COc1ccc2[nH]cc(CCNc3cc(-c4ccccc4CN(C)C)ncn3)c2c1", "activity change, negative = inhibition": "17.2% (inactive)"},
      {"smiles": "CC(C)OC(=O)C(C#N)c1nc2ccccc2nc1N1CCN(Cc2ccccc2)CC1", "note": "(stereo not given)", "activity change, negative = inhibition": "-5.29% (inactive)"},
      {"smiles": "N#Cc1cccc(CSc2nnc(CCCO)n2-c2ccccc2)c1", "activity change, negative = inhibition": "7.8% (inactive)"},
      {"smiles": "COc1ccc(-c2nc(CS(=O)CC(=O)NCc3cccnc3)c(C)o2)cc1OC", "note": "(stereo not given)", "Potency": "25.1 µM (active)"},
      {"smiles": "O=c1cc(CO)oc(CN2CCC(Cc3ccccc3)CC2)c1O", "activity change, negative = inhibition": "-14.7% (inactive)"},
      {"smiles": "O=C(CCn1c(=S)[nH]c2ccccc2c1=O)NCCCN1CCCC1=O", "activity change, negative = inhibition": "-0.655% (inactive)"},
      {"smiles": "COCCn1c(=O)c(-c2cccs2)nc2cnc(N3CCN(C)CC3)nc21", "Potency": "20 µM (active)"},
      {"smiles": "Brc1cccc(-c2nnc3n2CCC3)c1", "activity change, negative = inhibition": "0.616% (inactive)"},
      {"smiles": "Cc1cc(C)nc(NC(=O)Nc2ccccc2C(F)(F)F)n1", "activity change, negative = inhibition": "-1.71% (inactive)"},
      {"smiles": "CC(=O)c1c(N2CCOCC2)nc(=S)n(Cc2ccccc2)c1C", "activity change, negative = inhibition": "6.31% (inactive)"},
      {"smiles": "N#Cc1c(NC(=O)CSc2nc3ccccc3c(=O)n2Cc2ccco2)sc2c1CCCC2", "activity change, negative = inhibition": "-28.8% (inactive)"},
      {"smiles": "COc1ccccc1CNc1ncnc2ccc(-c3c(C)noc3C)cc12", "activity change, negative = inhibition": "-0.171% (inactive)"},
      {"smiles": "COc1ccc2[nH]c3c(=O)n(Cc4ccco4)cnc3c2c1", "Potency": "3.16 µM (active)"},
      {"smiles": "COc1cc(Cl)cc(C2NC(=O)NC(C)=C2C(=O)NCc2ccccc2)c1O", "note": "(stereo not given)", "activity change, negative = inhibition": "8.34% (inactive)"},
      {"smiles": "CC1(C)Cc2cccc(OCC(=O)Nc3nccs3)c2O1", "activity change, negative = inhibition": "12.3% (inactive)"},
      {"smiles": "O=c1c2ccccc2oc2nc(C3CCCCC3)n(Cc3ccco3)c(=O)c12", "activity change, negative = inhibition": "-7.64% (inactive)"},
      {"smiles": "O=c1cc(Cn2nnc(-c3ccc(Cl)cc3)n2)nc2sccn12", "activity change, negative = inhibition": "-10.6% (inactive)"},
      {"smiles": "Cc1cc(C)c2c(n1)nn1c(N3CCOCC3)cc(C)nc21", "Potency": "12.6 µM (active)"},
      {"smiles": "COc1ccc(C2C3=C(CC(C)(C)CC3=O)Oc3ncn4nc(-c5cccnc5)nc4c32)cc1OC", "note": "(stereo not given)", "activity change, negative = inhibition": "6.85% (inactive)"},
      {"smiles": "COC(=O)Nc1c(C)n(C)n(-c2ccccc2)c1=O", "activity change, negative = inhibition": "-2.47% (inactive)"},
      {"smiles": "Cc1ccc(OCc2nc(C#N)c(N3CCCC3)o2)cc1", "activity change, negative = inhibition": "-5.17% (inactive)"},
      {"smiles": "O=C(c1ccc(F)cc1)C1CCN(CCCCc2ccccc2)CC1", "activity change, negative = inhibition": "-9.73% (inactive)"},
      {"smiles": "COC(=O)N1CCC2(CCCN(c3ccncc3)C2)CC1", "activity change, negative = inhibition": "1.52% (inactive)"},
      {"smiles": "O=C(O)C1CCN(c2ncnc3ccc(-c4ccccc4C(F)(F)F)cc23)CC1", "activity change, negative = inhibition": "-0.266% (inactive)"},
      {"smiles": "CC(Sc1nc2ccccc2c(=O)n1Cc1ccco1)C(=O)c1ccccc1", "note": "(stereo not given)", "activity change, negative = inhibition": "7.76% (inactive)"},
      {"smiles": "CCOC(=O)N1CCN(C(=O)C2CC(c3ccc(F)cc3)=NO2)CC1", "note": "(stereo not given)", "activity change, negative = inhibition": "3.44% (inactive)"}
    ]}
  ]
}
